Assay results: ChEMBL document CHEMBL1961873, “Compounds: GSK PKIS; Assays: Nanosyn kinase panel” (2012)

Legend:
[1] = biological target: Fibroblast growth factor receptor 4 (Homo sapiens) (UniProt P22455); conditions: at 1 µM;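 also: reported figure is the averaged percent inhibition of FGFR4, from the GSK PKIS kinase screening panel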
[2] = biological target: Tyrosine-protein kinase Fgr (Homo sapiens) (UniProt P09769); conditions: at 0.1 µM
[3] = biological target: Tyrosine-protein kinase Fgr (Homo sapiens) (UniProt P09769); conditions: at 1 µM
[4] = biological target: Vascular endothelial growth factor receptor 1 (Homo sapiens) (UniProt P17948); conditions: at 0.1 µM
Vascular endothelial growth factor receptor 1 (Homo sapiens), sequence (P17948 whole entry): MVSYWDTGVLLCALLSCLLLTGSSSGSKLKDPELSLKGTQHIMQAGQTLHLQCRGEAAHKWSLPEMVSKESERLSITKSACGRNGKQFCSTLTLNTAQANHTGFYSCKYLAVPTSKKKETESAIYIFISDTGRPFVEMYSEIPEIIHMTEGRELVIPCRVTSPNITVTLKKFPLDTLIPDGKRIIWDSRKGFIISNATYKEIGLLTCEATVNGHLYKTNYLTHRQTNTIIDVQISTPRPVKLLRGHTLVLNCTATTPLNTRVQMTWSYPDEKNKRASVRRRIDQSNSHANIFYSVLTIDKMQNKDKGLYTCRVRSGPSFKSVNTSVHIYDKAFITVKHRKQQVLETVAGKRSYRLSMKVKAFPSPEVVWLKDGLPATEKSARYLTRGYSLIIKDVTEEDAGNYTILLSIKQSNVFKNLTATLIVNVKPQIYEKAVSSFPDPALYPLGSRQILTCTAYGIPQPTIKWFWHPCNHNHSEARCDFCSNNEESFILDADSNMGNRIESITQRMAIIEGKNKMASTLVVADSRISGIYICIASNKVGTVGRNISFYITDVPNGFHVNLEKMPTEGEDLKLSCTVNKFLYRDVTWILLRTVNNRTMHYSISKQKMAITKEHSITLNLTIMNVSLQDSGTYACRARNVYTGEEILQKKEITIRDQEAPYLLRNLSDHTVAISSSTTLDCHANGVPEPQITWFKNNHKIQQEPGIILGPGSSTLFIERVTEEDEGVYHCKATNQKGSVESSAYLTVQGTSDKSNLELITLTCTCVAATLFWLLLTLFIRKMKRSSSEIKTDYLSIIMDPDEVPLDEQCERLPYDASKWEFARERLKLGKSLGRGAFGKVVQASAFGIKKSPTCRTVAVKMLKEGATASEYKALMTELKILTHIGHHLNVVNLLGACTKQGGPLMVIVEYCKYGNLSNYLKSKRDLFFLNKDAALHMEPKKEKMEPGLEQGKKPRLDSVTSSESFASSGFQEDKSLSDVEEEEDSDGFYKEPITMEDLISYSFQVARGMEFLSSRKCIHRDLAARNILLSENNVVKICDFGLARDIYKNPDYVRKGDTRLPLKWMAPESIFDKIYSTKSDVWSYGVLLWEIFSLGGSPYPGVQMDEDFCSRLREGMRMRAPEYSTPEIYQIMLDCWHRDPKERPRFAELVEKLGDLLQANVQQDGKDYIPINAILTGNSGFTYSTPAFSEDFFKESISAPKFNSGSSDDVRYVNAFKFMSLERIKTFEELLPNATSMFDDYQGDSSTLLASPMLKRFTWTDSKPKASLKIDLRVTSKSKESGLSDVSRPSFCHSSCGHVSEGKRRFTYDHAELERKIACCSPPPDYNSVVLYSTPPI

[5] = biological target: Vascular endothelial growth factor receptor 1 (Homo sapiens) (UniProt P17948); conditions: at 1 µM
[6] = biological target: Receptor-type tyrosine-protein kinase FLT3 (Homo sapiens) (UniProt P36888); conditions: at 0.1 µM
[7] = biological target: Receptor-type tyrosine-protein kinase FLT3 (Homo sapiens) (UniProt P36888); conditions: at 1 µM
[8] = system: T1, Receptor-type tyrosine-protein kinase FLT3 (Homo sapiens), P36888 [D835Y]; conditions: at 0.1 µM
T1 sequence (whole entry): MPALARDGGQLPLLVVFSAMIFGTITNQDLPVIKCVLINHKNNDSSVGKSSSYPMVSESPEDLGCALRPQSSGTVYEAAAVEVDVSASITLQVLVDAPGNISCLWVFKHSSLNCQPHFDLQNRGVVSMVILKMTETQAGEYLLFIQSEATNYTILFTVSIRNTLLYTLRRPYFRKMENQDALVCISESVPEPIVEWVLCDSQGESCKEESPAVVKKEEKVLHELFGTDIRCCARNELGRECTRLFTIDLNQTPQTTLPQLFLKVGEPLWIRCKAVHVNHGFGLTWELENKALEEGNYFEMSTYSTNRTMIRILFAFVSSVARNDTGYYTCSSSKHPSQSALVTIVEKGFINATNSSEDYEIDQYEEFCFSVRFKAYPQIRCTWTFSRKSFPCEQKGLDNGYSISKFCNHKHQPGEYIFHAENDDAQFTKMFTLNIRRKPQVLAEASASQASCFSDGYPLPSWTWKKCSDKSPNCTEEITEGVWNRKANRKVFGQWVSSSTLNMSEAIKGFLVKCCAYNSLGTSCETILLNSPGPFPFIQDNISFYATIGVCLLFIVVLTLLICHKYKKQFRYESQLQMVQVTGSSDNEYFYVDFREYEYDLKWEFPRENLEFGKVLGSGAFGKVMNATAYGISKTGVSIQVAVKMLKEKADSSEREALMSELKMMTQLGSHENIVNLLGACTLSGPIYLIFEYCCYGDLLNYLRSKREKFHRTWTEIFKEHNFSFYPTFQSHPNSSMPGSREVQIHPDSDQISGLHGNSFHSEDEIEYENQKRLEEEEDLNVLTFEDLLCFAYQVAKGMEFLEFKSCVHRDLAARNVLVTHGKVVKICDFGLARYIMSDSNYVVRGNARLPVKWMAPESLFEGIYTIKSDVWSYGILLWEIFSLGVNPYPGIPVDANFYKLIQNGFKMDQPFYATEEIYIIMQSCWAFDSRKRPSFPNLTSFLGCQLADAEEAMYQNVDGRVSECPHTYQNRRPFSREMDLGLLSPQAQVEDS

[9] = biological target: Non-receptor tyrosine-protein kinase TYK2 (Homo sapiens) (UniProt P29597); conditions: at 1 µM;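 also: values are mean percent inhibition of TYK2 kinase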
Non-receptor tyrosine-protein kinase TYK2 (Homo sapiens), sequence (P29597 whole entry): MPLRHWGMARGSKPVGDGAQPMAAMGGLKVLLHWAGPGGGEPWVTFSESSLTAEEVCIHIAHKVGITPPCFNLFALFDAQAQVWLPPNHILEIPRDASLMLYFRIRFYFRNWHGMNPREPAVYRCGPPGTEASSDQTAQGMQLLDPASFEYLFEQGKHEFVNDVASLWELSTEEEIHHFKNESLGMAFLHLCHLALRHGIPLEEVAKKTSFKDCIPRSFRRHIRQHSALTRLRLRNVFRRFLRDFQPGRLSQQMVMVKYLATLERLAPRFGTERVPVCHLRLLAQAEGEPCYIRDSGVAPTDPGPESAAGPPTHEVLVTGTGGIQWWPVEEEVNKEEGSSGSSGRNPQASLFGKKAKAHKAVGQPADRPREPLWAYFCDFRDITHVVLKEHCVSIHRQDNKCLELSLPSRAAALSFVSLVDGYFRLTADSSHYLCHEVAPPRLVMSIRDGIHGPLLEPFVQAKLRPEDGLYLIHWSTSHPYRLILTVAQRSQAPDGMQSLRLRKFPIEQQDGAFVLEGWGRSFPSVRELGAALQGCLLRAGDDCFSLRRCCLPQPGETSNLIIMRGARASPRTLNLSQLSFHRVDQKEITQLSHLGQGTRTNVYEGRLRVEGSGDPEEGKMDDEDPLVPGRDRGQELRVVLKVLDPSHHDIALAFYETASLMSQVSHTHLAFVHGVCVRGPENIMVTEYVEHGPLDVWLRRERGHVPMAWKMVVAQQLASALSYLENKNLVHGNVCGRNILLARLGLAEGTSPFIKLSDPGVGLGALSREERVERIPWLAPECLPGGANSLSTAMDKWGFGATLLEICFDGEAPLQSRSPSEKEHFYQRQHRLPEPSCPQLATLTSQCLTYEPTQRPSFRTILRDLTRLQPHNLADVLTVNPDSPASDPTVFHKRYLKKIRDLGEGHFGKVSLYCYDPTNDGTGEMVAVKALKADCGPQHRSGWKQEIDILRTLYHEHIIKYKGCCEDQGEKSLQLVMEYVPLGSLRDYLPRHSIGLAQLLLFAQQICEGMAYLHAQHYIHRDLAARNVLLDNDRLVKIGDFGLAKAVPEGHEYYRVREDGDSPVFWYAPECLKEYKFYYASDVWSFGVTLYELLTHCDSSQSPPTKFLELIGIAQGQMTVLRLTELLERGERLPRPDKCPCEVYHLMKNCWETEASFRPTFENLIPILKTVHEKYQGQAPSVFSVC

[10] = biological target: T2, Tyrosine-protein kinase receptor TYRO3 (Homo sapiens) (UniProt Q06418); conditions: at 0.1 µM;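 also: reported percentages are averaged inhibition values of TYRO3 kinase activity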
T2 sequence (whole entry): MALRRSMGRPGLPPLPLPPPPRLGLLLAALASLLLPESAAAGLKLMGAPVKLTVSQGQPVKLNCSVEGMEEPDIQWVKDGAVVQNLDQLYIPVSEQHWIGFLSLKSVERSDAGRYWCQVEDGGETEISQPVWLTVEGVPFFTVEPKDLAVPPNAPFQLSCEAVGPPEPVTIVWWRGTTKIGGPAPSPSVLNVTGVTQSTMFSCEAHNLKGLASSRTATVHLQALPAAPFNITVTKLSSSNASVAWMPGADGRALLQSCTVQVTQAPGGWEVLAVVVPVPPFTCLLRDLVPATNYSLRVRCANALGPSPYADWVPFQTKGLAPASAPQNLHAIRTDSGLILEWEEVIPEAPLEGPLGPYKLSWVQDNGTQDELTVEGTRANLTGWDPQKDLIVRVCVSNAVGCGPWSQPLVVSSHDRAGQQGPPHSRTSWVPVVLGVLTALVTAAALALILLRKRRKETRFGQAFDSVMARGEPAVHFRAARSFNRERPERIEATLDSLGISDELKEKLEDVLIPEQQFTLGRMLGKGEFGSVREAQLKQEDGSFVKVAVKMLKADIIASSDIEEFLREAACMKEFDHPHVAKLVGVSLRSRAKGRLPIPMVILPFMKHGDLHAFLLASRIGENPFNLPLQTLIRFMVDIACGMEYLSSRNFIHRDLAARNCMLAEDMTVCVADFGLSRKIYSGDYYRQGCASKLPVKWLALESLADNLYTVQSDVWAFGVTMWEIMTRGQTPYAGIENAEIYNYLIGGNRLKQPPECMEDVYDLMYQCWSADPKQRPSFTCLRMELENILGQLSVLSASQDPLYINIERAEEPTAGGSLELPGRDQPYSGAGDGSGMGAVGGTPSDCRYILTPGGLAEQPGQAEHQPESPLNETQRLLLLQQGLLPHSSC

Tyrosine-protein kinase Fgr (Homo sapiens), sequence (P09769 2-529 limits assumed): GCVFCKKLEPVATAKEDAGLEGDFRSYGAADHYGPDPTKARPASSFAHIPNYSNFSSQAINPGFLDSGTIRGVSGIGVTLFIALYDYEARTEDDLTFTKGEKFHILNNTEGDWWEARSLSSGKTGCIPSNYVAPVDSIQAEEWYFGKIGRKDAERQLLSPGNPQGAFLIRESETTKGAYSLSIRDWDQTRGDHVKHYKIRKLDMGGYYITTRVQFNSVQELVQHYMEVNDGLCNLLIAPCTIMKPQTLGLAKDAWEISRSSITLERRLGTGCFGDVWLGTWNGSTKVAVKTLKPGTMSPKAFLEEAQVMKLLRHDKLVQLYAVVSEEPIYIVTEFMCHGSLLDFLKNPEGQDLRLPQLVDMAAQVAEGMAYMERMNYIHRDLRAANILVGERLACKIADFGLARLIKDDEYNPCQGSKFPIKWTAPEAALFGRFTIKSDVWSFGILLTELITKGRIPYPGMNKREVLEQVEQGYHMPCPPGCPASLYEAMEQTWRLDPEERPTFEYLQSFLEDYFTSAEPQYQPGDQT
Fibroblast growth factor receptor 4 (Homo sapiens), sequence (P22455 22-802 limits assumed): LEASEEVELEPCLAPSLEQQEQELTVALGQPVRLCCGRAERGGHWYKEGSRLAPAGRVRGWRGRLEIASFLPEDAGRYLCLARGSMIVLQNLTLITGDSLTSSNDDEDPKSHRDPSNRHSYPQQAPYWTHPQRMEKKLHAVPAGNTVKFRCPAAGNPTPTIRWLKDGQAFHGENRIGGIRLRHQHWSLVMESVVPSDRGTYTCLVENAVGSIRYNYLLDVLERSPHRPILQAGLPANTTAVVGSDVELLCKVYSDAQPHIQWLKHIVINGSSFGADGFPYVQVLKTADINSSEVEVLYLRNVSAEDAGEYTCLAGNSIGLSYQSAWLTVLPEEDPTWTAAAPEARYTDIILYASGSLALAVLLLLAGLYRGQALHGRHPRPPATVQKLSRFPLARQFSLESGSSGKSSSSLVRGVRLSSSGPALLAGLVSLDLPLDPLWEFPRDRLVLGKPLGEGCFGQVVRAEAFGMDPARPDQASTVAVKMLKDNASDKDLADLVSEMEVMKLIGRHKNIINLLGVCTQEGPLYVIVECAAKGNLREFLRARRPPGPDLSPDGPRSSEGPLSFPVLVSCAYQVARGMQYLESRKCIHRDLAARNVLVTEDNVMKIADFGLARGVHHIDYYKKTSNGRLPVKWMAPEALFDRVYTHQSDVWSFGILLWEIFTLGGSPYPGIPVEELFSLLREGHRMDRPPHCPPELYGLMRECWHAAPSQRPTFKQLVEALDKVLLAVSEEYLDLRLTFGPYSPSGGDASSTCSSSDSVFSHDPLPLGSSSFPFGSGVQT

Structure (SMILES)	inhibition [1]	inhibition [2]	inhibition [3]	inhibition [4]	inhibition [5]	inhibition [6]	inhibition [7]	inhibition [8]	inhibition [9]	inhibition [10]
CCc1cccc(NC(=O)Nc2ccc(Oc3ccc4nc(NC(=O)OC)[nH]c4c3)cc2)c1	-0.63%	5.68%	5.18%	36.4%	43.8%	37.4%	48%	1.59%	-2.46%	10.6%
CC(C)=Cc1cccc2c1/C(=N/Nc1ccc(S(N)(=O)=O)cc1)C(=O)N2	1.59%	5.76%	25.3%	1.39%	13.9%	6.79%	48.9%	15.6%	20.7%	2.83%
O=C(Nc1n[nH]c2nc(-c3ccco3)c(Br)cc12)C1CC1	2.76%	2.88%	11.3%	2.26%	4.22%	1.23%	2.62%	-1.82%	-1.51%	2.22%
Cc1cccc(-c2n[nH]cc2-c2ccc3ncccc3n2)n1	1.18%	2.06%	4.41%	3.33%	29.2%	-1.33%	-0.33%	-5.04%	0.67%	0.27%
CN(C)c1cc2c(Nc3ccc4nc(Cc5ccccc5)[nH]c4c3)ncnc2cn1	13.5%	17.2%	42.2%	3.21%	11.2%	0.49%	0.52%	-0.65%	-7.84%	3.2%
CC1=C(C(=O)Nc2ccc3[nH]ncc3c2)C(c2ccc3ccccc3c2)CC(=O)N1 (stereo not given)	10.6%	3.21%	15.1%	2.44%	4.08%	0.05%	3.17%	0.1%	4.98%	3.61%
CNC(=O)c1cncc(/C=C/c2c(Cl)cccc2Cl)c1	1.17%	3.11%	21.3%	0.03%	4.61%	-0.33%	2.17%	-3.3%	-3.44%	1.91%
CCn1c(-c2nonc2N)nc2cnc(Oc3cccc(NC(=O)c4ccc(OCCN5CCOCC5)cc4)c3)cc21	2.48%	4.08%	5.54%	0.64%	2.14%	0.9%	3.19%	-3.34%	-1.28%	3.27%
COc1cc(C)c(NC(=O)CN(C)C)cc1Nc1nc(Nc2cccc(F)c2C(N)=O)c2cc[nH]c2n1	1.48%	0.83%	2.7%	2.27%	0.42%	1.69%	4.08%	-5.02%	-1.61%	2.82%
CCn1c(-c2nonc2N)nc2c(C#CC(C)(C)O)nc(CN3CCCC3)cc21	1.16%	-1.03%	3.81%	-1.48%	3.78%	-1.67%	-0.42%	-4.71%	-0.89%	0.06%
Cc1ccc(C(=O)NC2CCCCC2)cc1-c1ccc(C(=O)NCC2CC2)cc1	2.89%	2.07%	5.25%	2.97%	2.09%	0.22%	-0.64%	-1.58%	-2.34%	1.42%
O=C1NC(=O)C(N2CCc3ccccc32)=C1c1ccc(Cl)cc1	1.44%	2.39%	8.07%	1.82%	5.14%	2.06%	5.05%	-2.14%	-4.27%	3.4%
NC(=O)c1cccc(Nc2nccc(Nc3cccc4[nH]ncc34)n2)c1	6.94%	53.6%	76.7%	2.24%	29.2%	6.63%	48%	10.4%	39.1%	9.98%
Cc1ccc(NC(=O)c2ccnc(N3CCCC3)c2)cc1-c1ccc(C(=O)NCC2CC2)cc1	-0.86%	1.54%	6.32%	-0.77%	0.49%	1.08%	7.31%	-8.49%	-2.58%	2.24%
COC(=O)Nc1nc2cc(Oc3cccc(NC(=O)Nc4cc(C(F)(F)F)ccc4F)c3)ccc2[nH]1	0.74%	1.17%	3.3%	2.97%	25.7%	-3.12%	3.93%	1.62%	1.94%	-1.36%
CCCN1CCC(Oc2cc(Nc3nc(Nc4cccc(F)c4C(N)=O)c4cc[nH]c4n3)c(OC)cc2Cl)CC1	1.48%	0.61%	4.19%	-0.02%	2.7%	0.23%	2.55%	-3.12%	0.45%	-0.27%
COc1ccc(-c2coc3ncnc(N)c23)cc1	1.55%	0.55%	5.25%	-1.7%	2.37%	2.97%	4.59%	3.34%	-3.97%	2.29%

Structure (SMILES)	inhibition [1]	inhibition [2]	inhibition [3]	inhibition [4]	inhibition [5]	inhibition [6]	inhibition [7]	inhibition [8]	inhibition [9]	inhibition [10]
COc1cc2ncn(-c3cc(OCc4ccccc4Cl)c(C(N)=O)s3)c2cc1OC	2.76%	3.61%	19.1%	0.69%	9.81%	0.85%	3.62%	-2.29%	2.41%	1.87%
CCCN1CCC=C(c2ccc(Nc3nc(Nc4ccccc4C(N)=O)c4cc[nH]c4n3)c(C)c2)C1	1.82%	-0.56%	4.71%	-0.55%	5.76%	6.74%	9.96%	3.17%	-1.46%	0.75%
Fc1cccc(COc2ccc(Nc3ncnc4sc(-c5cccs5)cc34)cc2Cl)c1	3.41%	1.43%	3.69%	-0.58%	3.56%	0.38%	3.27%	-2.12%	1.15%	0.54%
COc1cc2ncn(-c3cc(O[C@H](C)c4ccccc4Cl)c(C(N)=O)s3)c2cc1OC	8.7%	8.54%	17.3%	4.8%	26.2%	6.07%	24.8%	5.85%	-0.12%	7.57%
CS(=O)(=O)Nc1ccc(N/C=C2\C(=O)Nc3ccccc32)cc1	5.07%	1.13%	15%	4.31%	20.8%	18.4%	74.1%	18.7%	9.24%	-2.18%
NC(=O)c1ccc(-c2nc(-c3ccccn3)c(-c3ccc4c(c3)OCO4)[nH]2)cc1	-0.14%	3.69%	5.27%	-0.48%	-1%	1.89%	2.37%	1.11%	-0.31%	2.08%
O=C1NC(=O)C(c2cccc(Cl)c2)=C1Nc1ccc(O)c(Cl)c1	2.43%	-2.2%	3.74%	0.72%	1.36%	-1.02%	0.95%	-6.93%	20%	-0.43%
CC1=C(C(=O)Nc2ccc3[nH]ncc3c2)C(c2ccc(F)cc2)NC(=O)N1 (stereo not given)	7.73%	0.15%	0.7%	-0.38%	2.35%	0.82%	0.62%	-0.62%	26.3%	1.55%
COc1ccccc1Nc1ncc(-c2ccccc2)o1	0.7%	5.21%	12.1%	4.3%	16.4%	61%	87.2%	5.09%	-0.92%	1.91%
O=C1Nc2ccc(C(=O)c3ccco3)cc2C1=Cc1cc(Cl)c(O)c(Cl)c1	7.04%	2.46%	11.6%	1.07%	4.42%	1.69%	12.7%	4.82%	26.4%	1.96%
NS(=O)(=O)c1cccc(-c2ccc3c(NC(=O)C4CC4)n[nH]c3c2)c1	-0.5%	-1.55%	-0.19%	-1.03%	-0.85%	0.61%	-0.59%	-3.17%	1.94%	-0.52%
O=C1NC(=O)C(c2ccccc2Cl)=C1Nc1cccc(O)c1	0.13%	1.27%	2.07%	0.36%	0.77%	2.15%	2.8%	3.17%	-2.87%	1.29%
COc1ccc(-c2ccncc2)cc1C(N)=O	1.48%	3.69%	4.6%	2.23%	2.25%	5.04%	2.52%	4.29%	-3.25%	1.12%
COc1cc2c(cc1Nc1nc(N3CCc4ccccc43)c3cc[nH]c3n1)N(C(=O)CN(C)C)CC2	0.78%	-0.2%	3.44%	1.49%	2.02%	0.56%	-1.35%	-2.55%	-2.82%	1.61%
COc1cc(C=NNc2ncnc3c2cnn3-c2ccccc2)ccc1O	3.32%	12.8%	49.6%	3.24%	15.1%	15.6%	54.6%	17.7%	0.57%	5.56%
Fc1cccc(COc2ccc(Nc3ncnc4cc(-c5ccc[nH]5)sc34)cc2Cl)c1	-3.31%	3.74%	11%	-0.98%	1.18%	-0.44%	2.33%	2.49%	0.5%	2.87%
